Measured values: PubChem BioAssay (NCATS)
Records with an inconclusive call do not appear. The source made the active and inactive calls. Unless noted, the call rests on the fitted dose curve; in most records, active means well fitted curve in the direction sought with a large enough effect; inconclusive means small, poorly fitted or top-dose-only effect, or another doubt; inactive means no such curve, though single readings can be large; an effect the other way counts as inactive or inconclusive.

Tests used:
[1] = Cell Viability - SH-SY5Y (AID 544);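 further: cells exposed to compound for 40 hours; nearly all actives have a fitted effect of over 55% in size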
Procedure, shortened: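 Cytotoxicity measured via ATP-dependent luciferase luminescence (CellTiter-Glo) following 40 h, 37 °C exposure of 1500 SH-SY5Y cells per well. Concentration-response data were fitted with the standard Hill equation to give AC50.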

[2] = Cellular Toxicity (caspase-3) SK-N-SH (AID 661);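 further: cells exposed to compound for 16 hours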
Procedure, shortened: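 Caspase 3/7 activation was read by luminogenic substrate cleavage after 16 hour treatment of SK-N-SH cells. Signal was scaled between DMSO and 10 uM staurosporine, and concentration-response data were fitted with the Hill equation for AC50.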

[3] = Cellular Toxicity (caspase-3) H-4-II-E (AID 663); details: Potency: caspase-3 activation;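 further: cells exposed to compound for 16 hr before readout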
Procedure, shortened: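 Caspase 3/7 activation measured in H-4-II-E cells in complete culture medium after 16 hr treatment at 37 °C, using luciferase-coupled substrate readout; AC50 values come from Hill-equation fits of normalized concentration-response data.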

[4] = Cellular Toxicity (caspase-3) N2a (AID 665);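 further: compound exposure lasted 16 h at 37 °C before readout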
Procedure, shortened: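 Caspase-3/7 activation measured as luminescence from Caspase-Glo reagent (1 h, room temperature) after 16 h compound exposure of mouse N2a cells. AC50 values from Hill-equation concentration-response, scaled between DMSO and 10 uM staurosporine.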

[5] = MultiTox-Fluor Cytotoxicity Assay - LYMP1-001 - Dead Cells (AID 946)
Procedure, shortened: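 Seed 2500 LYMP1-001 cells/well, incubate 5 hr at 37 C; add compound, 16 hr at 37 C; add MultiTox-Fluor reagent, 60 min RT; read dead-cell fluorescence Ex/Em=485/520. Normalize to DMSO and 15 uM tetraoctylammonium bromide.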

[6] = Cell Viability - LYMP1-002 - Assay at 16 hr (AID 948)
Procedure, shortened: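 LYMP1-002 human lymphoblastoid cells, 2500/well, were treated with compounds for 16 hr at 37 C in complete medium. Viability was read as intracellular ATP by CellTiter-Glo luminescence, and AC50 was derived from a Hill fit to concentration-response data.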

[7] = Cell Viability - LYMP1-003 - Assay at 40 hr (AID 964); further: series mostly up to about 92 µM; nearly all actives have a fitted effect of over 60% in size
Procedure, shortened: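 Viability is taken as cellular ATP, read by CellTiter-Glo luminescence after 40 h of compound exposure at 37 C. Cells: human lymphoblastoid line LYMP1-003 at 2500/well; AC50 values derived by Hill-equation fitting of concentration-response data.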

[8] = Cell Viability - LYMP2-011 (AID 969); further: nearly all actives have a fitted effect of over 60% in size
Procedure, shortened: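 Cytotoxicity qHTS with ATP content as read-out: lymphoblastoid cells (2500/well) exposed to compound for 24 h at 37 C, then luciferase luminescence measured. Concentration-response data fitted with the standard Hill equation to give AC50.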

[9] = Cell Viability - LYMP2-013 (AID 970); further: series mostly up to about 92 µM; nearly all actives have a fitted effect of over 55% in size
Procedure, shortened: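 qHTS cytotoxicity: ATP-dependent luminescence (CellTiter-Glo, 30 min room temperature) read after 24 h compound exposure at 37 C of 2500 LYMP2-013 lymphoblastoid cells per well. Concentration-response fitted with Hill equation to give AC50.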

[10] = Cell Viability - LYMP2-017 (AID 972); further: series mostly up to about 92 µM; nearly all actives have a fitted effect of over 55% in size
Procedure, shortened: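 CellTiter-Glo luminescence (cellular ATP, 30 min RT) measured cytotoxicity after 24 hr compound treatment at 37 C. Cells were a human lymphoblastoid line, LYMP2-017, plated at 2500/well and incubated 5 hr first; concentration-response fitted with Hill equation for AC50.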

[11] = Cell Viability - LYMP2-007 (AID 979);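 further: cells exposed to compound for 24 h before reading; nearly all actives have a fitted effect of over 60% in size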; further: potency means the concentration at half of the fitted maximal effect
Procedure, shortened: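 AC50 values come from Hill-equation fits of luminescent intracellular ATP (CellTiter-Glo, 30 min, room temperature) following 24 h compound exposure at 37 C. Cells: LYMP2-007 lymphoblastoid line, 2500 per well, in complete culture medium.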

[12] = Cell Viability - LYMP2-010 (AID 981); further: nearly all actives have a fitted effect of over 55% in size
Procedure, shortened: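 CellTiter-Glo ATP luminescence measured cytotoxicity after 24 h compound exposure at 37 C. LYMP2-010 cells were seeded at 2500/well, with tetraoctylammonium bromide as control; concentration-response curves gave AC50 values by the Hill equation.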

[13] = Cell Viability - LYMP2-012 (AID 982)
[14] = Cell Viability - LYMP2-020 (AID 986)
Procedure, shortened: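 Cytotoxicity in qHTS format: luminescent ATP readout from CellTiter-Glo after 24 h compound exposure at 37 C in complete medium. LYMP2-020 lymphoblastoid cells were seeded at 2500/well; concentration-response data fitted to the Hill equation for AC50.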

[15] = Cell Viability - LYMP2-022 (AID 987); further: nearly all actives have a fitted effect of over 55% in size
Procedure, shortened: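 Cytotoxicity read as decreased cellular ATP (CellTiter-Glo luminescence, 30 min room temperature) after 24 hours compound exposure of 2500 lymphoblastoid LYMP2-022 cells/well at 37 C. Concentration-response data fitted with standard Hill equation for AC50.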

[16] = Cell Viability - LYMP2-024 (AID 988); further: nearly all actives have a fitted effect of over 60% in size
Procedure, shortened: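 Cytotoxicity was taken as a decrease in ATP (CellTiter-Glo luminescence) after 24 hr compound exposure at 37 C of LYMP2-024 lymphoblastoid cells, 2500 cells/well. Concentration-response data were fitted to the Hill equation to give AC50.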

[17] = Cell Viability - Hek293 (AID 427;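 active means compounds whose dose-response curve shows a full or clear partial loss of cell viability, called from curve shape rather than a numeric limit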;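 further: potency means the concentration at half of the fitted maximal effect; cells exposed to compound for 40 hours at 37 °C before reading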); details: qHTS
Procedure, shortened: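 qHTS, human embryonic kidney (adenovirus-transformed) cells; 40 hr cpd, 37 °C; CellTiter-Glo ATP luminescence. Norm: DMSO = 0, 100 uM tamoxifen = 100% inhibition. Hill-fit AC50.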

[18] = Cell Viability - HepG2 (AID 433; calls by dose curve;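 further: potency means the concentration at half of the fitted maximal effect; cells exposed to compound for 40 hours; potency for ATP loss meaning cytotoxicity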); details: qHTS
Procedure, shortened: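 HepG2 cells, 1500 per well, treated 40 hr at 37 °C in complete medium; viability from intracellular ATP by CellTiter-Glo luminescence. Normalized to DMSO and 100 uM tamoxifen; AC50 from Hill fit of qHTS concentration-response.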

[19] = Cell Viability - H-4-II-E (AID 543);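 further: cells exposed to compound for 40 hours; nearly all actives have a fitted effect of over 35% in size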
Procedure, shortened: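 CellTiter-Glo luminescence (intracellular ATP) measured after 40 h compound exposure at 37 °C in H-4-II-E rat hepatoma cells seeded at 1500/well. Values are AC50s fitted with the standard Hill equation.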

[20] = Cellular Toxicity (caspase-3) NIH 3T3 (AID 666);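 further: caspase signal read after 16 h compound exposure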
Procedure, shortened: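 Caspase-Glo 3/7 luminescence reported caspase activation in 1000 NIH 3T3 cells/well after 16 h compound exposure at 37 C. DMSO set basal and 100 uM tamoxifen set 100% stimulation; concentration-response modeled with the Hill equation for AC50.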

Measured: Potency

O=C1c2ccccc2C(=O)C1c1ccc2ccccc2n1
active: [11] 39.8 µM
not listed: [17] | [18] | [19] | [20]
inactive: all other assays above

c1ccccc1
inactive: [17] > 92 µM | [18] > 92 µM | [19] | [1] | [2] | [3] | [4] | [20] | [5] | [6] | [7] | [8] | [9] | [10] | [11] | [12] | [13] | [14] | [15] | [16]

CCCCC(CC)CN (stereo unspecified)
inactive: [17] > 92 µM | [18] > 92 µM | [19] | [1] | [2] | [3] | [4] | [20] | [5] | [6] | [7] | [8] | [9] | [10] | [11] | [12] | [13] | [14] | [15] | [16]

CCO
inactive: [17] > 92 µM | [18] > 92 µM | [19] | [1] | [2] | [3] | [4] | [20] | [5] | [6] | [7] | [8] | [9] | [10] | [11] | [12] | [13] | [14] | [15] | [16]

O=C(O)c1ccc(O)cc1O
inactive: [17] > 92 µM | [18] > 92 µM | [19] | [1] | [2] | [3] | [4] | [20] | [5] | [6] | [7] | [8] | [9] | [10] | [11] | [12] | [13] | [14] | [15] | [16]

Cc1ccc(N)c([N+](=O)[O-])c1
inactive: [17] > 92 µM | [18] > 92 µM | [19] | [1] | [2] | [3] | [4] | [20] | [5] | [6] | [7] | [8] | [9] | [10] | [11] | [12] | [13] | [14] | [15] | [16]

COc1c2ccoc2cc2oc(=O)ccc12
inactive: [17] > 92 µM | [18] > 92 µM | [19] | [1] | [2] | [3] | [4] | [20] | [5] | [6] | [7] | [8] | [9] | [10] | [11] | [12] | [13] | [14] | [15] | [16]

Cc1ccc([N+](=O)[O-])c(C)c1
inactive: [17] > 92 µM | [18] > 92 µM | [19] | [1] | [2] | [3] | [4] | [20] | [5] | [6] | [7] | [8] | [9] | [10] | [11] | [12] | [13] | [14] | [15] | [16]

Clc1cc(Cl)c(Cl)cc1Cl
inactive: [17] > 92 µM | [18] > 92 µM | [19] | [1] | [2] | [3] | [4] | [20] | [5] | [6] | [7] | [8] | [9] | [10] | [11] | [12] | [13] | [14] | [15] | [16]

Clc1cc(Cl)c(Cl)c(Cl)c1Cl
inactive: [17] > 92 µM | [18] > 92 µM | [19] | [1] | [2] | [3] | [4] | [20] | [5] | [6] | [7] | [8] | [9] | [10] | [11] | [12] | [13] | [14] | [15] | [16]

CN(C)CCCCCCN(C)C
inactive: [17] > 92 µM | [18] > 92 µM | [19] | [1] | [2] | [3] | [4] | [20] | [5] | [6] | [7] | [8] | [9] | [10] | [11] | [12] | [13] | [14] | [15] | [16]

CC(C)=CCCC(C)CCO (stereo unspecified)
inactive: [17] > 92 µM | [18] > 92 µM | [19] | [1] | [2] | [3] | [4] | [20] | [5] | [6] | [7] | [8] | [9] | [10] | [11] | [12] | [13] | [14] | [15] | [16]

COCC(=O)O
inactive: [17] > 92 µM | [18] > 92 µM | [19] | [1] | [2] | [3] | [4] | [20] | [5] | [6] | [7] | [8] | [9] | [10] | [11] | [12] | [13] | [14] | [15] | [16]
